Measurements published in PubChem BioAssay AID1159580 (chemical genetic matrix, 2015).
Values joined by “and” are separate entries in the source; they are usually repeats but may differ in a detail not shown here. Equal entries are not always repeated. About 2,000 (36%) of roughly 5,500 compounds were called active. Inconclusive results (about 18%) are left out. No stated cut-off is given here; in the data, active means normalized growth mostly below about 0.91 (no sharp cut-off); inconclusive means no clear call, values can overlap the other calls; inactive means mostly above about 0.92. Some of the results follow.

Experiment: chemical genetic growth profiling, strain panel (AID 1159580);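 further: tested at 20 µM; growth read once vehicle control cultures reached saturation at 30 °C; 1 = growth at the plate median or of vehicle wells; lower values mean less growth of the strain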
Conditions: S. cerevisiae deletion strains, growth OD

Measured: normalized growth

Cn1c(=O)[nH]c2ncn(C)c2c1=O
inactive: locus YAL013W, strain DEP1, hits give low values 1.01 | locus YAL021C, strain ccr4, hits give low values 1.06 | locus YAL026C, strain drs2, hits give low values 0.985 | locus YAL030W, strain snc1, hits give low values 0.981 | locus YAL040C, strain CLN3, hits give low values 0.958 | locus YBL061C, strain skt5, hits give low values 0.99 | locus YBR009C, strain hhf1, hits give low values 0.995 | locus YBR021W, strain FUR4, hits give low values 1.04 | locus YBR023C, strain chs3, hits give low values 1 | locus YBR171W, strain sec66, hits give low values 0.95 | locus YBR229C, strain ROT2, hits give low values 1.01 | locus YBR231C, strain swc5, hits give low values 0.962 | locus YBR279W, strain paf1, hits give low values 0.993 | locus YCL011C, strain gbp2, hits give low values 0.966 | locus YCL016C, strain dcc1, hits give low values 1.03 | locus YCL029C, strain bik1, hits give low values 0.996 | locus YCL061C, strain MRC1 (second series), hits give low values 1.01 | locus YCL061C, strain MRC1, hits give low values 0.995 | locus YCL069W, strain vba3, hits give low values 0.968 | locus YCR088W, strain abp1, hits give low values 0.966 | locus YDL005C, strain med2, hits give low values 0.962 | locus YDL035C, strain GPR1, hits give low values 1.02 | locus YDL040C, strain nat1, hits give low values 0.962 | locus YDL074C, strain BRE1, hits give low values 1.05 | locus YDL101C, strain DUN1, hits give low values 1.01 | locus YDL134C, strain PPH21, hits give low values 1.02 | locus YDL185W, strain tfp1, hits give low values 0.996 | locus YDL192W, strain arf1, hits give low values 0.993 | locus YDR001C, strain nth1, hits give low values 0.968 | locus YDR069C, strain doa4, hits give low values 0.949 | locus YDR101C, strain arx1, hits give low values 1 | locus YDR137W, strain rgp1, hits give low values 0.988 | locus YDR150W, strain NUM1, hits give low values 1.02 and 0.997 | locus YDR159W, strain sac3, hits give low values 0.939 | locus YDR162C, strain NBP2, hits give low values 1 | locus YDR195W, strain ref2 0.95 | locus YDR297W, strain sur2, hits give low values 0.959 | locus YDR318W, strain mcm21, hits give low values 0.992 | locus YDR334W, strain swr1, hits give low values 0.975 | locus YDR335W, strain msn5, hits give low values 0.978 | locus YDR363W, strain ESC2, hits give low values 1.01 | locus YDR388W, hits give low values 0.989 | locus YDR392W, strain spt3, hits give low values 0.937 | locus YDR502C, strain sam2, hits give low values 0.993 | locus YEL003W, strain gim4, hits give low values 0.972 | locus YEL037C, strain rad23, hits give low values 0.968 | locus YEL061C, strain CIN8 (second series), hits give low values 0.959 | locus YEL061C, strain CIN8, hits give low values 1.01 | locus YER002W, strain NOP16, hits give low values 1.01 | locus YER015W, strain faa2, hits give low values 0.98 | locus YER016W, strain bim1, hits give low values 0.967 | locus YER110C, hits give low values 0.996 | locus YER111C, strain swi4, hits give low values 0.98 | locus YER155C, strain BEM2 (second series), hits give low values 0.959 | locus YER155C, strain BEM2, hits give low values 1.02 | locus YER167W, strain BCK2, hits give low values 1.01 | locus YFR010W, strain ubp6, hits give low values 0.962 | locus YGL078C, strain dbp3, hits give low values 0.989 | locus YGL086W, strain mad1, hits give low values 1 | locus YGL167C, strain pmr1, hits give low values 0.982 | locus YGL173C, strain kem1, hits give low values 0.97 | locus YGL227W, strain vid30, hits give low values 0.967 | locus YGL240W, strain doc1, hits give low values 0.958 | locus YGL248W, strain PDE1, hits give low values 1.01 | locus YGL253W, strain hxk2, hits give low values 0.958 | locus YGR078C, strain PAC10, hits give low values 1.02 and 0.978 | locus YGR135W, strain pre9, hits give low values 0.992 | locus YGR229C, strain SMI1, hits give low values 1.02 | locus YGR252W, strain gcn5, hits give low values 0.981 | locus YHR013C, strain ard1, hits give low values 0.986 | locus YHR027C, strain rpn1, hits give low values 0.98 | locus YHR030C, strain SLT2, hits give low values 1 | locus YHR079C, strain IRE1 (second series), hits give low values 0.987 | locus YHR094C, strain hxt1, hits give low values 0.992 | locus YHR129C, strain ARP1, hits give low values 1.02 | locus YHR142W, strain chs7, hits give low values 0.987 | locus YHR200W, strain rpn10, hits give low values 0.993 | locus YIL066C, strain RNR3, hits give low values 1.01 | locus YIL073C, strain SPO22, hits give low values 1 | locus YIL125W, strain kgd1, hits give low values 0.994 | locus YIR030C, strain dcg1, hits give low values 1 | locus YJL092W, strain hpr5, hits give low values 0.971 | locus YJL095W, strain BCK1 (second series), hits give low values 0.973 | locus YJL095W, strain BCK1, hits give low values 1.02 | locus YJL115W, strain asf1, hits give low values 0.969 | locus YJL129C, strain trk1, hits give low values 0.967 | locus YJL134W, strain LCB3, hits give low values 1 | locus YJL154C, strain vps35, hits give low values 0.969 | locus YJL164C, strain tpk1, hits give low values 1 | locus YJL166W, strain qcr8, hits give low values 0.972 | locus YJL168C, strain set2, hits give low values 0.99 | locus YJL187C, strain SWE1 (second series), hits give low values 1.01 | locus YJL187C, strain SWE1, hits give low values 0.986
